# PI4K2A block – inhibitors of human PI4K2A; Q9BTU6; purified PI4K2A, ADP-Glo luminescence, 1 h; stronger effect = lower value; activity change, negative = inhibition, % at 76.9 µM; hit rate 0.13% among 420,000; in the data active = activity change below about -50%; inconclusive = mostly about -30% to -49%
# Target sequence (Q9BTU6 whole entry, looked up): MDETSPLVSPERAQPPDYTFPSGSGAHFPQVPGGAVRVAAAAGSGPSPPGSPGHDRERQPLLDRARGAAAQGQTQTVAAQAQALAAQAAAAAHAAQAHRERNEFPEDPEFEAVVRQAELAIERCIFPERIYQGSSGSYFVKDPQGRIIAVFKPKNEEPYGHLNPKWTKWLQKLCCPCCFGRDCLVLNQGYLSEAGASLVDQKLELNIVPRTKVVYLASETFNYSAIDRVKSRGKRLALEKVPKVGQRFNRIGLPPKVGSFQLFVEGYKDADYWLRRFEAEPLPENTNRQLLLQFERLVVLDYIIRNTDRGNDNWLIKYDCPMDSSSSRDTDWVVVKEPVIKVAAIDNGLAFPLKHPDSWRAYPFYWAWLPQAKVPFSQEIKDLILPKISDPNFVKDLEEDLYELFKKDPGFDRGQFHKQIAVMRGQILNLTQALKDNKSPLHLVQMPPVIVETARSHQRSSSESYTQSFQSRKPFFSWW
#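 In this quantitative HTS, ADP production by PI4K2A was quantified luminescently after 1 h at ambient temperature; 100 microM adenosine served as plate-quality control.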
# Giardia killer – Giardia lamblia killing | Giardia lamblia trophozoite viability | hit rate 0.15% among 340,000 | activity change, % at 7.66 µM, hits read low; in the data active = activity change below about -80%; inconclusive = between about -30% and that limit;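 note: parasites exposed to compound for two days anaerobically before the ATP read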
#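 Trophozoites 100 cells/well + cpd; 48 hrs, 37 deg C, anaerobic. ATPLite 1-Step added, 15-30 min RT, luminescence read (ATP-based viability).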
# KB-V1 MDR tox – kills drug-selected multidrug resistant KB-V1 cells; KB-V1 MDR cells viability, CellTiter-Glo, 72 h; Potency, µM (doses to about 46.1 µM), hits mostly cytotoxic; hit rate 3.4% among 400,000; AID 1347076; note: nearly all actives have a fitted effect of over 60% in size
#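 KB-V1 MDR subline cells in DMEM (phenol-red free, 10% FBS) exposed to compounds in qHTS concentration series for 72 h at 37 degrees C. Viability read by CellTiter-Glo luminescence; concentration-effect curves fitted after normalization and correction.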
# Nrf2 block – blocks Nrf2 signaling; Potency, µM (top dose mostly 46 µM), usual class: inhibitors; hit rate 2.1% among 360,000; A549 ARE-Fluc reporter, luciferase luminescence, 18-24 h; note: nearly all actives have a fitted effect of over 60% in size
#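 Nrf2 activity is the BugLite luminescence, read 15 min after reagent at room temperature, following CellTiter-Fluor cytotoxicity readout (30 min, 37C). Compound titrations were applied for 18-24 h to 5000 A549 ARE_Fluc cells/well in 5% FBS OPTI-MEM.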
# KB-3-1 tox – KB-3-1 parental cell cytotoxicity | KB-3-1 viability, CellTiter-Glo ATP luminescence, 72 h | Potency, µM (highest dose often 46.1 µM), hits mostly cytotoxic | hit rate 1.4% among 400,000 | AID 1347075; note: nearly all actives have a fitted effect of over 60% in size
#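 Parental KB-3-1 viability, qHTS format: 72 h compound exposure, 37 °C; CellTiter-Glo; media-only wells and DMSO plates as controls; concentration-effect fits on corrected data.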
# A549 viability – A549 cytotoxicity, counter-screen for Nrf2 inhibitors; A549 ARE-Fluc cells, CellTiter-Fluor viability, 18-24 h; Potency, µM (top dose mostly 46 µM), hits mostly inhibitors; hit rate 0.16% among 390,000
#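 A549 ARE_Fluc cells in 5% FBS OPTI-MEM were exposed to compounds in concentration-response for 18-24 h at 37 deg C. Viability was read by CellTiter-Fluor fluorescence (Ex 405/Em 525) after 30 min, before the luciferase read.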
# Hits are given with their value; – = inactive; ? = inconclusive; · = not tested or not shown. This is a sample that favours compounds with a hit; in the whole collection about 5.7% have one here. Unless noted, calls come from the whole dose curve; as a rule, active = well fitted curve in the direction sought with a large enough effect; inconclusive = small, poorly fitted or top-dose-only effect, or another doubt; inactive = no such curve, though single readings can be large; an effect the other way counts as inactive or inconclusive.
SMILES,PI4K2A block,Giardia killer,KB-V1 MDR tox,Nrf2 block,KB-3-1 tox,A549 viability
O=[N+]([O-])c1ccc(/C=N/Nc2nc(N3CCCCCC3)nc(N3CCCCCC3)n2)o1,–,?,?,?,6.5µM,–
COc1cc2ccccc2cc1C(=O)N1CCN(c2ccccn2)CC1,–,–,–,–,–,–
Cc1ccc(Nc2nc(CSc3nnc(-c4ccc(F)cc4)n3C)cs2)cc1,–,–,6.5µM,–,?,–
CCCCOc1ccc(C(=O)Nc2ccncc2)cc1,–,–,?,9.2µM,–,–
O=C(CSc1ncc(-c2ccccc2)[nH]1)Nc1cccc(Br)c1,–,·,–,?,–,–
Cc1noc(C)c1C(=O)N1CCN(c2ccc(OCc3ccccc3)cc2)CC1,–,–,15µM,21µM,?,–
COC(=O)c1cc(OC)c(OC)cc1NC(=O)c1ccc(C)cc1,–,–,3.3µM,–,–,–
O=C(O/N=C\c1ccc(N2CCCCC2)c([N+](=O)[O-])c1)c1cccc(C(F)(F)F)c1,–,–,?,–,?,–
COC(=O)[C@]12C[C@H](CC(=O)N3CCCCC3)C(=O)N(Cc3ccc(Cl)cc3Cl)C1=C[C@H](C(C)C)O[C@@H]2C1CC1,–,·,·,·,·,·
COc1ccc(NC(=O)CCCn2c(=O)c3sccc3n(Cc3ccccc3C)c2=O)cc1,–,–,9.2µM,–,–,–
COc1ccc(C2Nc3ccccc3C(=O)N2Cc2ccc(C)o2)cc1COc1c(C)cccc1C (centres undefined),–,·,·,·,·,·
Cc1cc(NS(=O)(=O)c2ccc(NC(=O)CSc3nnc(-c4cccnc4)n3-c3ccccc3)cc2)nc(C)n1,–,·,·,·,·,·
COc1cc(C2C=C(c3cccs3)Nc3ncnn32)cc(OC)c1OC (centres undefined),–,–,3.7µM,?,1µM,?
Cc1nn(-c2ccccc2)c2sc(C(=O)N3CCN(C(c4ccccc4)c4ccc(Cl)cc4)CC3)cc12 (centres undefined),–,·,·,·,·,·
CC(=O)c1c(C)[nH]c(C(=O)Nc2cccc(S(=O)(=O)N3CCCC3)c2)c1C,–,–,–,?,?,–
CCCN1C(=O)C(Cc2nc3ccccc3c(=O)n2CC)c2ccccc21 (centres undefined),–,·,·,–,·,–
CSc1nc(SCCO)c2sc3nc(-c4ccco4)c4c(c3c2n1)CC(C)(C)OC4,–,–,–,–,?,·
CC[C@@H](CCCCCCCn1ccc2ccccc21)CCC(=O)N(c1ccccc1)c1ccccc1,–,·,·,·,·,·
Oc1[nH]c2c(Cl)cc(Cl)cc2c1N=NC(=S)NCC1CCCO1 (centres undefined),–,–,?,?,5.8µM,–
COc1nc(Nc2cccc(F)c2)nc(OC)n1,–,–,6.5µM,–,?,–
CCOc1ccccc1N(CC(=O)NC1CCCC1)S(=O)(=O)c1ccc(C)cc1,–,–,?,15µM,–,–
C=CC[C@H]1c2ccccc2[C@H]2N3N=Cc4ccccc4[C@H]3[C@H](CCCC)C(=O)N2N1C(=O)NCc1ccccc1,–,·,·,·,·,·
CC(C)CNC(=S)N1CCN(c2nc(-c3ccc(Cl)cc3)cs2)CC1,–,–,–,18.4µM,?,–
COc1ccccc1CNC(=O)NNC(=O)CCn1nc(C)c([N+](=O)[O-])c1C,–,·,·,·,·,·
COc1cc2c[n+](C)c3c4ccccc4ccc3c2cc1OC,–,–,?,16µM,9.2µM,–
SMILES,PI4K2A block,Giardia killer,KB-V1 MDR tox,Nrf2 block,KB-3-1 tox,A549 viability
CC(=O)Nc1ccc(NC(=O)c2ccc(CN3CCc4ccccc4C3)cc2)cc1,–,–,–,–,–,–
O=C(CSc1nnc(-c2n[nH]c3ccccc23)n1-c1ccccc1)Nc1cccc(Cl)c1,–,–,7.31µM,–,–,–
COCCOC(=O)c1c(NC(=O)CN2CCc3ccccc32)sc(C(N)=O)c1C,–,?,–,?,–,–
CCOC(=O)c1[nH]c(C)c(C(=O)Nc2cc(Cl)ccc2C)c1C,–,–,0.461µM,?,?,–
CC(C)NC(=O)N[C@@H]1C[C@@H]2O[C@@H](CO)CC[C@@H]2O[C@@H]1CCc1ccc(-c2ccc(F)cc2)cc1,–,·,·,·,·,·
O=C(N1CCc2ccccc2C1)n1cc(C(O)(c2ccccc2)c2ccccc2)nn1,–,·,·,·,·,·
O=C(O)c1ccc(Nc2cc(Cl)c3nonc3c2[N+](=O)[O-])cc1,?,–,–,–,–,–
CN(C(=O)C1CCN(c2cncnc2)CC1)C1CCCCC1,–,·,·,·,·,·
O=C1C(Nc2ccccc2)=C(N2CCCCC2)C(=O)c2ccccc21,–,–,–,–,?,–
O=C(CSc1nnc(-c2cccnc2)n1Cc1ccco1)N1c2ccccc2Sc2ccccc21,–,–,6.5µM,?,–,–
O=C(NCc1ccccc1Cl)C(=O)NCC(c1ccco1)S(=O)(=O)c1cccs1 (centres undefined),–,·,–,·,–,–
CCCOc1ncnc2c1[nH]c1ccc(OC)cc12,–,–,15µM,?,?,–
O=C(CCCn1c(=O)c2ccccc2n(Cc2ccccc2)c1=O)NCc1ccco1,–,–,?,·,?,–
Brc1ccc(OCCCOc2cccc3cccnc23)cc1,–,–,–,–,–,–
COc1ccc(OC)c(C(=O)CSc2nnc(C3CC3)n2C2CC2)c1,–,·,–,·,16µM,·
Cc1cc(NCc2ccccc2)nc(-c2ccccc2O)n1,–,–,16µM,–,?,–
Cc1cccc(Cl)c1-n1nnnc1C1(C)CSCC(=O)N1Cc1ccc(F)cc1 (centres undefined),–,·,·,·,·,·
C[C@H]1C=CC(=O)C[C@H]1c1c(F)cccc1Cl,·,–,·,–,·,–
O=C(NC1CCCCCC1)c1cccc(COCC(F)(F)F)c1,–,–,23.1µM,–,–,–
COc1ccc(-n2nc(C(=O)NCC(=O)NCc3ccco3)c3ccccc3c2=O)cc1Cl,–,–,5.8µM,–,–,–
Nc1nc(-c2ccccn2)nc(N)c1Cc1ccc(Cl)cc1Cl,–,–,?,6.5µM,?,?
COC(=O)C[C@@H]1CC[C@@H]2[C@@H](COc3ccc(NC(=O)Nc4ccc(F)cc4)cc3C(=O)N2C)O1,–,·,·,·,·,·
Cc1ccc2nc(NC(=O)C3CCN(S(=O)(=O)c4cccs4)CC3)sc2c1,–,–,4.6µM,·,?,–
Cc1ccc(C(=O)Nc2cccc(C(=O)NCc3ccco3)c2)cc1,–,–,–,·,3.26µM,–
